Molecules are shown by their SMILES. The source made the active and inactive calls.

For five compounds, composite z-score, z-score and composite Z-score results are on record in PubChem BioAssay.

For test [1], the system named is Human papillomavirus type 1a protein E7 (residues 44-93). As to the kind of experiment: small molecules binding HPV E7 44-93 – biochemical, small-molecule microarray, residues 44-93, 635 nm fluorescence, primary screen (AID 1108).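 Also: E7 fragment applied at 1 µg/mL in TBST for 1 h at 4 C; score combines spot fluorescence with its signal to noise ratio.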 As to conditions: fluorescence 635 nm, higher = more signal.
Test [2] is described as follows: hepatitis C replication reporter changes, two-sided – Huh7 cells, luciferase reporter, HCV replication inhibitor project, primary screen (AID 1109).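 Also: huh7 hepatoma cells harbouring a luciferase neomycin HCV replicon reporter; luciferase luminescence as measure of HCV replicon replication; test concentration not given here.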 The conditions noted are these: Huh7 HCV replicon luciferase reporter, 48 h; higher = more signal. On the technique in general: Reporter assays use an easily measured gene product as a stand-in for the process of interest.

In test [3] the target is Left-right determination factor 2 (Homo sapiens) (UniProt O00292). As to the kind of experiment: small molecules binding LEFTY2 protein – biochemical, small-molecule microarray, 635 nm fluorescence scan, primary screen (AID 1110). The conditions noted are these: higher = more signal.
In test [4] the target is Calmodulin-1 (Homo sapiens) (UniProt P0DP23). As to the kind of experiment: small molecules binding calmodulin-1 with EGTA – biochemical, small-molecule microarray, Cy5-labelled CALM1, profiling panel (AID 1111).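 Also: labelled calmodulin applied in Tris saline Tween buffer holding calcium plus EGTA and DTT.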 The conditions noted are these: Cy5-CALM1 binding fluorescence, higher = more signal.
The target is the same in test [5]. As to the kind of experiment: small molecules binding Ca-loaded calmodulin-1 – biochemical, small-molecule microarray, Cy5-labelled CALM1, plus calcium, artefact control for SMM control-protein annotation, profiling panel (AID 1112).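 Also: score merges spot fluorescence with signal to noise from triplicate slides.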 The conditions noted are these: Cy5-CALM1 binding fluorescence, higher = more signal.
Test [6] in a line: probe aWnt5a binding to arrayed compounds – biochemical, biotinylated probe, 635/667 nm fluorescence, primary screen (AID 1113).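 Also: score merges 667 nm fluorescence intensity with signal-to-noise per printed feature.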 The conditions noted are these: small-molecule microarray, higher = more signal.
A short description of test [7]: probe aShh binding to arrayed compounds – biochemical, biotinylated probe, 635/667 nm fluorescence, primary screen (AID 1114).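 Also: probe is biotin-labelled aShh protein from a stem cell growth factor screen; measures binding of labelled protein to compounds printed on the slide; score merges feature fluorescence at 667 nm with signal-to-noise.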 As to conditions: small-molecule microarray, higher = more signal.
Test [8] is described as follows: probe aNog binding to arrayed compounds – biochemical, biotinylated probe, 635/667 nm fluorescence, primary screen (AID 1115).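 Also: probe is biotinylated aNog protein used at 0.15 µg/mL for 1 h at 4 C; z-score combines 667 nm fluorescence of each spot with its signal to noise.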 As to conditions: small-molecule microarray, higher = more signal.
Test [9] has as its target Torsin-1A-interacting protein 1 (Homo sapiens) (UniProt Q5JTV8). As to the kind of experiment: compound microarray binding of lysate hLAP1 – cell lysate, small-molecule microarray, COS7 lysate, 635/667 nm fluorescence, primary screen (AID 1116). The conditions noted are these: 635 nm fluorescence, higher = more signal.
The target of test [10] is Alpha-bungarotoxin (Bungarus multicinctus) (UniProt P60615). As to the kind of experiment: compounds binding labelled alpha-BTX control protein – biochemical, small-molecule microarray, Alexa647 label, 635/667 nm fluorescence, artefact control for SMM control protein annotation, profiling panel (AID 1117). As to conditions: alpha-BTX-A647 binding fluorescence, higher = more signal.

In test [11] the target is Albumin (Bos taurus) (UniProt P02769). Briefly: compounds binding labelled BSA control protein – biochemical, small-molecule microarray, Alexa647 label, 635/667 nm fluorescence, artefact control for SMM control protein annotation, profiling panel (AID 1118).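 Also: score merges 667 nm emission intensity and signal-to-noise per printed compound spot.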 As to conditions: BSA-A647 binding, fluorescence 635 nm, higher = more signal.
The nature of test [12]: probe aXIP binding to arrayed compounds – biochemical, NeuroSMM set, 635/667 nm fluorescence, primary screen (AID 1119).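 Also: probe is the protein aXip251-270 applied at 1 µg/mL to compound-printed slides; binding of probe to printed compounds measured as 667 nm fluorescence plus signal to noise.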 As to conditions: small-molecule microarray, higher = more signal, called active from +8 up or from −8 down.
A short description of test [13]: probe aNOTCH3 binding on compound microarray – biochemical, small-molecule microarray, 635/667 nm fluorescence, primary screen (AID 1120).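 Also: probe is a biotin-tagged antibody raised against NOTCH3 rather than NOTCH3 protein; score merges spot fluorescence near 667 nm with spot signal to noise.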 As to conditions: higher = more signal.
A short description of test [14]: probe aNOTCH2 binding on compound microarray – biochemical, small-molecule microarray, 635/667 nm fluorescence, primary screen (AID 1121).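 Also: score merges feature fluorescence read at 667 nm with its signal to noise.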 The conditions noted are these: higher = more signal.
The target of test [15] is Carbonic anhydrase 2 (Homo sapiens) (UniProt P00918). Briefly: compounds binding carbonic anhydrase 2 – biochemical, small-molecule microarray, Alexa647-labelled CAII, profiling panel (AID 1122). The conditions noted are these: CAII-A647 binding fluorescence, higher = more signal.
Test [16] can be described thus: COS7 lysate on small-molecule microarray, probe aHis, 635 nm (AID 1123).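 Also: z-score combines 667nm fluorescence intensity with signal-to-noise per printed compound spot.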 As to conditions: COS7 cell lysate, fluorescence, higher = more signal.
The nature of test [17]: probe aLAP1 signal on lysate-treated microarray – cell lysate, small-molecule microarray, COS7 lysate, primary screen (AID 1124).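 Also: lysate comes from COS7 cells expressing LAP1 and is applied at 0.3 µg/mL; score merges spot fluorescence near 667 nm with signal-to-noise over triplicate slides.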 As to conditions: probe aLAP1, fluorescence, higher = more signal.
For test [18], the system named is Sam68 (KHDRBS1). Briefly: compounds binding KHDRBS1 protein – biochemical, small-molecule microarray, 635 nm fluorescence, primary screen (AID 1125).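 Also: score merges 667 nm channel intensity with signal to noise over triplicate slides.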 As to conditions: higher = more signal.
For test [19], the system named is Chordin-like protein 2 (CHRDL2). As to the kind of experiment: compounds binding chordin-like 2 – biochemical, small-molecule microarray, 635 nm fluorescence, primary screen (AID 1126).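 Also: printed compound slides probed with Chrdl2 protein at 4 µg/mL for 1 h at 4 C; score merges 667 nm emission intensity with signal to noise over three replicate slides.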 As to conditions: fluorescence 635 nm, higher = more signal.
Test [20] addresses Concanavalin-A (Canavalia ensiformis) (UniProt P02866). Briefly: compounds binding concanavalin A lectin – biochemical, small-molecule microarray, Alexa647 label, 635 nm, artefact control for SMM control protein annotation, primary screen (AID 1127).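 Also: z combines 667 nm emission intensity with signal-to-noise across three replicate slides.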 As to conditions: ConA-A647 binding fluorescence, higher = more signal.

Chain of Concanavalin-A (Canavalia ensiformis) (P02866 whole entry, looked up): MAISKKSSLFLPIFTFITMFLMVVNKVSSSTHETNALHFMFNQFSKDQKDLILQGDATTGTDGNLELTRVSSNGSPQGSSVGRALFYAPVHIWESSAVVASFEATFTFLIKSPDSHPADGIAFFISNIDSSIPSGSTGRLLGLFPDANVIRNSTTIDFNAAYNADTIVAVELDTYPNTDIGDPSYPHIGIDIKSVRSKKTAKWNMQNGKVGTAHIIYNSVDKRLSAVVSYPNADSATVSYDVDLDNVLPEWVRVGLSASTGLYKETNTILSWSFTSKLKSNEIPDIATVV
Chain of Alpha-bungarotoxin (Bungarus multicinctus) (P60615 whole entry, looked up): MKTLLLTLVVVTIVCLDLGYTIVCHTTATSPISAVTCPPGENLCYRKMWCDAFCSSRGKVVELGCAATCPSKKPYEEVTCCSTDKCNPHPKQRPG
Chain of Torsin-1A-interacting protein 1 (Homo sapiens) (Q5JTV8 whole entry, looked up): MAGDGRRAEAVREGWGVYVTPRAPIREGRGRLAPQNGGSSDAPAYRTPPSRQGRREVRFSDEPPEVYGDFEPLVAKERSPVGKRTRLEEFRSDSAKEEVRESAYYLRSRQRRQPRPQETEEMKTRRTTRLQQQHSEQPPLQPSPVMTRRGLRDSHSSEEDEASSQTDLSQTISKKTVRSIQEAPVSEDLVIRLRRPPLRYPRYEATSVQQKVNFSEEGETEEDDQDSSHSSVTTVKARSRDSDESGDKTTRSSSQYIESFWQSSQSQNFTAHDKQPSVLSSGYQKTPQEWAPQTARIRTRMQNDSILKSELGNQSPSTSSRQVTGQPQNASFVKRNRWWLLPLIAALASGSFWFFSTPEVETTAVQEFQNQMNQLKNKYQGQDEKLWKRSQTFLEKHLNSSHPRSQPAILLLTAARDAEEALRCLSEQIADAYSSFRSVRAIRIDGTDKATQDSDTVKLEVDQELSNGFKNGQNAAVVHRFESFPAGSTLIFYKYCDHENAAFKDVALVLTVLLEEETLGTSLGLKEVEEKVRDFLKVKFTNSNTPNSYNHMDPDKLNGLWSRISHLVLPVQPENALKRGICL
Chain of Left-right determination factor 2 (Homo sapiens) (O00292 whole entry, looked up): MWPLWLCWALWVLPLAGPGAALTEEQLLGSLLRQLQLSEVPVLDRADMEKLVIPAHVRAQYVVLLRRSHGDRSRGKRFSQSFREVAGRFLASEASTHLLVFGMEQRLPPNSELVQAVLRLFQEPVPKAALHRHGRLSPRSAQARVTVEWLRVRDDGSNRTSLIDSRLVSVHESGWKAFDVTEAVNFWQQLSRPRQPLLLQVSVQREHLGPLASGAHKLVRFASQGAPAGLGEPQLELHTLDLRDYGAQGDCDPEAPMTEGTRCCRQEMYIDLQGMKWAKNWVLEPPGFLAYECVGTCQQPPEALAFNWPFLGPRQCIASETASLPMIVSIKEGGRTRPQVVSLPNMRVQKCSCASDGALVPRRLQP
Chain of Albumin (Bos taurus) (P02769 whole entry, looked up): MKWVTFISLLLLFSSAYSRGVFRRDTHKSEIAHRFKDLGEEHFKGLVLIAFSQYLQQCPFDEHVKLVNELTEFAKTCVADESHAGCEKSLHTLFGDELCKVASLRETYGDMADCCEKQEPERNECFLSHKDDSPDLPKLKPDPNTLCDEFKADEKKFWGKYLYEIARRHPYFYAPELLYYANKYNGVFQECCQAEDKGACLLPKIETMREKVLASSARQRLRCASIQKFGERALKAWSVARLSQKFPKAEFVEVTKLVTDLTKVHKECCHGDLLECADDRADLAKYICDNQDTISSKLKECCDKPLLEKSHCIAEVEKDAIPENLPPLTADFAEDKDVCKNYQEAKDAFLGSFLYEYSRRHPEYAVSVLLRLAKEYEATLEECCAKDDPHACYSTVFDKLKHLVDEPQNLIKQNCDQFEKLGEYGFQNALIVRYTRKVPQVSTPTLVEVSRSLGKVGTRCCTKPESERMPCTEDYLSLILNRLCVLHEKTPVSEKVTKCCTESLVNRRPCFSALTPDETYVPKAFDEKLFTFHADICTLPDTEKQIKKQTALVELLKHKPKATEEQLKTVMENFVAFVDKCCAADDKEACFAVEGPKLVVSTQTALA

Turning to `O=C1O[C@H](c2ccccc2)[C@H](c2ccccc2)N2[C@H]1[C@@H](C(=O)O)[C@]1(C(=O)Nc3ccccc31)[C@H]2c1ccc(O)cc1`, the composite z-score in [1] is 0.49; in test [3], -0.274; in test [4] it was -0.2; in [5] it was -0.262; in [6], -0.1; in test [7] it was -0.262. Also, the composite z-score in [8] is 0.101; in test [9] it was -0.321; in test [10], -0.286; in test [11] it was -0.731; in test [13], -0.135; in [14], -0.131. Further, the composite z-score in test [15] is 0.673; in test [16], 0.969; in test [17] it was 1.01; in [18], -0.43; in test [19], -0.632; in test [20], 0.586. The same compound showed a z-score in [2] of -0.361. In addition, in [12], the composite Z-score is -0.0012 (inactive).

Regarding `O=C(N1CCCCC1)[C@@]1(Cc2ccccc2)COC(c2ccc(OCCCO)cc2)=N1`, the composite z-score in [1] was 0.242; in [3], -0.462; in test [4], 2.02; in [5], 1.23; in test [6], 0.113; in test [7] it was 0.253. In addition, the composite z-score worked out at 0.293 in test [8]; 0.996 in [9]; 1.83 in test [10]; 0.874 in [11]; 0.501 in test [13]; 0.313 in test [14]. In addition, the composite z-score is 0.714 in test [15]; 2.44 in test [16]; 0.409 in test [17]; 1.33 in [18]; -0.729 in [19]; 0.892 in test [20]. Besides, in [2], the z-score was -1.98. For the same compound, the composite Z-score in test [12] is 0.986 (inactive).

With `COCC(=C=CC[C@H](O)c1cccc(OCCO)c1)C[C@H](O)c1ccccn1`, the composite z-score in test [1] was 0.0462; in test [3] it was -0.0587; in [4] it was -0.319; in [5] it was -0.621; in [6], 0.0151; in test [7] it was 0.0952. Further, the composite z-score in test [8] is 0.167; in test [9], 1.68; in test [10] it was 1.26; in [11], 0.0722; in test [13] it was -0.004; in [14], -0.145. Moreover, the composite z-score in test [15] is 0.778; in test [16] it was 3.79; in [17], 0.369; in [18] it was 0.52; in test [19] it was -0.0575; in test [20], 0.102. This compound gave a z-score in [2] of -0.0093. Further, in test [12], the composite Z-score was -0.0402 (inactive).

Take `CN(C)CCCNC(=O)[C@@H]1c2ccccc2C(=O)N(Cc2ccc(OC(F)(F)F)cc2)[C@H]1c1ccc(CO)cc1`: the composite z-score in test [1] is 1.35; in test [3], -0.0765; in [4], -0.226; in test [5] it was -0.919; in [6] it was 0.0003; in test [7] it was 0.0278. Besides, the composite z-score in [8] is -0.309; in test [9], 0.724; in test [10] it was 0.243; in test [11], -0.298; in [13], 0.0469; in [14], -0.115. Also, the composite z-score came out at 0.398 in test [15]; 1.4 in [16]; 0.602 in [17]; 1.26 in test [18]; 0.151 in test [19]; 0.675 in [20]. The same compound yielded a z-score in test [2] of -2.08. Further, the composite Z-score in test [12] is 0.729 (inactive).

`CCOC(=O)C[C@H]1[C@H](OC(=O)c2ccccc2-c2ccccc2)[C@@H](NC(=O)CC(C)C)c2cc(OCCCO)ccc2N1C(=O)c1ccc2ccccc2n1`: the composite z-score is 0.046 in test [1]; 0.186 in test [3]; 0.844 in test [4]; -0.456 in test [5]; -0.124 in [6]; -0.0769 in test [7]. The composite z-score in [8] was -0.134; in test [9], 0.171; in test [10] it was 0.719; in [11], 0.641; in test [13], -0.0031; in test [14], -0.13. Also, the composite z-score in test [15] amounted to 0.431; in test [16], 0.578; in test [17], 0.452; in test [18], 0.569; in [19] it was 0.224; in test [20], 0.629. In addition, the z-score in [2] was -0.578. Further, the composite Z-score in test [12] was 0.675 (inactive).
